Where “and” joins values, the source holds several entries; their conditions need not be identical. Identical values can stand only once. Records with an inconclusive call do not appear. Calls of active or inactive are those of the source. Unless noted, calls follow the shape of the dose curve; as a rule, active = well fitted curve in the direction sought with a large enough effect; inconclusive = small, poorly fitted or top-dose-only effect, or another doubt; inactive = no such curve, though single readings can be large; an effect the other way counts as inactive or inconclusive.
Experiments:
[1] = qHTS Assay for Lipid Storage Modulators (AID 1519; calls by dose curve; as to activity change, negative = inhibition: % is scaled to controls: 0 for no effect and ±100 for the full control effect); details: Drosophila S3 cells, BODIPY lipid droplet/cell ratio, laser cytometry, cells loaded with oleic acid; for activity change, negative = inhibition: at 57.5 µM (top of the series)
Outline: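 Cells seeded at 5,000 per well were treated with compounds over a concentration series and loaded with oleic acid (400 uM, as added). Lipid droplet fluorescence (488 nm excitation, 500-530 nm channel) was read by laser-scanning cytometry and normalized to 20 uM Triacsin C.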

[2] = biological target: DNA repair nuclease/redox regulator APEX1 (Homo sapiens) (UniProt P27695); assay: qHTS Validation Assay for Inhibitors of the Human Apurinic/apyrimidinic Endonuclease 1 (APE1) (AID 1705;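 also: TAMRA fluorescence gain over two minutes as APE1 cuts a quenched THF abasic duplex; % is scaled to controls: 0 for no effect and ±100 for the full control effect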)
Sequence of DNA repair nuclease/redox regulator APEX1 (Homo sapiens) (P27695 whole entry, looked up): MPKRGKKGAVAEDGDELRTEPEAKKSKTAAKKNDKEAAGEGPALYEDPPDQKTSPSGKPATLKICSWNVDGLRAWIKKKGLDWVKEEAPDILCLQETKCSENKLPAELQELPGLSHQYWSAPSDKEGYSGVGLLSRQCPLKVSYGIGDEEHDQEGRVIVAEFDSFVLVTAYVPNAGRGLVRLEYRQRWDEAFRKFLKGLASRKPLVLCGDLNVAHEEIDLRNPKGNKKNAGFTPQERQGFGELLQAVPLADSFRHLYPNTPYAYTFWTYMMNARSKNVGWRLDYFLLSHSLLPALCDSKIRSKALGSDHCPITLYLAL
Outline: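 Read-out: TAMRA fluorescence (525 nm ex, 598 nm em) from cleavage of a quenched THF abasic-site duplex, 50 nM final; activity taken as intensity change between third and first of three reads 60 s apart.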

[3] = Counterscreen for APE1 Inhibitors: Fluorescent Dye Displacement Validation Assay (AID 1707);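 also: plate controls were ThO with dsDNA and no compound for no effect and ThO without dsDNA for full effect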
Outline: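 Counterscreen flags promiscuous DNA binders: compounds displacing ThO from duplex DNA (abasic THF site, 50 nM) reduce 540 nm emission (480 nm excitation). ThO 250 nM final; Tris-HCl pH 7.5 with NaCl, MgCl2 and Tween-20.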

[4] = qHTS for differential inhibitors of proliferation of Plasmodium falciparum line 7G8 (AID 1815);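 also: parasite growth measured after three days of incubation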; also: potency is read from the fitted curve at half-maximal effect;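 as to activity change, negative = inhibition: plate controls were vehicle wells for no effect and reference inhibitor wells for full effect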
[5] = qHTS for differential inhibitors of proliferation of Plasmodium falciparum line GB4 (AID 1816); details: Potency: Plasmodium falciparum GB4 proliferation inhibition;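 also: parasite growth measured after 72 h incubation; 0% = vehicle DMSO and -100% = reference inhibitor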
[6] = qHTS for differential inhibitors of proliferation of Plasmodium falciparum line 3D7 (AID 1876);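 also: parasite growth measured after three days of culture; 0% = vehicle wells and -100% = reference inhibitor wells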
[7] = qHTS for differential inhibitors of proliferation of Plasmodium falciparum line Dd2 (AID 1882); details: Potency: Plasmodium falciparum Dd2 proliferation inhibition;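 also: compound exposure of 72 h on infected erythrocytes; plate controls were DMSO vehicle for no effect and 0.29 µM artemisinin for full effect; nearly all actives have a fitted effect of over 65% in size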
Outline: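 RBC culture, 0.3% parasitemia / 2.5% Hct final; cpd added by pin tool in DMSO; 72 h, 37 C, 5% CO2; lysis buffer + SYBR Green I, o/n RT dark; FI 485/535; norm. to artemisinin 0.29 uM and DMSO.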

[8] = qHTS for differential inhibitors of proliferation of Plasmodium falciparum line W2 (AID 1883); details: Potency: Plasmodium falciparum W2 proliferation inhibition;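 also: parasites grown with compound for 72 h before lysis and staining; 0% = vehicle wells and -100% = control inhibitor wells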
[9] = qHTS for differential inhibitors of proliferation of Plasmodium falciparum line HB3 (AID 1886); details: Potency: Plasmodium falciparum HB3 proliferation inhibition;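 also: parasites grown with compound for 72 h before SYBR Green readout; plate controls were vehicle for no effect and reference inhibitor for full effect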
[10] = biological target: ATP-dependent DNA helicase Q1 (Homo sapiens) (UniProt P46063); assay: qHTS Validation Assay for Inhibitors of RecQ-Like Dna Helicase 1 (RECQ1) (AID 2353);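 also: plate controls were DMSO vehicle for no effect and enzyme-free control for full effect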
Sequence of ATP-dependent DNA helicase Q1 (Homo sapiens) (P46063 whole entry, looked up): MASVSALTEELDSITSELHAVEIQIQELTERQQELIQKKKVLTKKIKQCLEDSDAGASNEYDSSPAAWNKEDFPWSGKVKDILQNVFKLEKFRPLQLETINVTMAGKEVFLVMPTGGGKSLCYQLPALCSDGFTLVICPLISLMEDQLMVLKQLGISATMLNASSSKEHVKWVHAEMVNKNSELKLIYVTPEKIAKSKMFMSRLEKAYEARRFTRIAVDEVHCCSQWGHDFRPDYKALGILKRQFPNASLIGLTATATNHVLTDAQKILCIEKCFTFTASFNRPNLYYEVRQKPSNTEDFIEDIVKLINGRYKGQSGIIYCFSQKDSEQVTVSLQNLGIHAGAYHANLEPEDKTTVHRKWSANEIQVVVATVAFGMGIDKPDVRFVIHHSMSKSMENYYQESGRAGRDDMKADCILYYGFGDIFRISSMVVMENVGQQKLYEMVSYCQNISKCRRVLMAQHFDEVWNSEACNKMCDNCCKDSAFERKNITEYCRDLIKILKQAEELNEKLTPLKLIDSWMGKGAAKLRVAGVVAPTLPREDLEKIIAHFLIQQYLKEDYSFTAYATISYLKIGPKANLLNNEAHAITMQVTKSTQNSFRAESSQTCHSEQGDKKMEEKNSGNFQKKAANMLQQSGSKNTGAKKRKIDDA
Outline: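 RECQ1T1 50 nM; forked duplex (20 bp + 30-nt ss tails) 200 nM, ATP 2 mM final; pH 8.0, 2 mM MgCl2, 2.5 ug/ml poly(dI-dC); 15 min compound preincubation; discontinuous kinetic read over 2 h at RT.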

[11] = Cytometric Cell-Based qHTS for Inhibitors of the mTORC1 Signaling Pathway in MEF (Tsc2-/-, p53-/-) Cells (AID 2660);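 also: Tsc2 and p53 null MEFs carrying empty vector with compound for 24 h; percent of cells above a phospho-rpS6 to PI ratio cutoff in each well; plate controls were DMSO for no effect and rapamycin for full effect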
Outline: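 Immunofluorescence qHTS of rpS6 Ser235/236 phosphorylation: MEFs (Tsc2-/-, p53-/-) treated 24 h, 37 C, in DMEM + 10% FBS. Alexa-488 signal normalized to PI count, referenced to rapamycin (7.5 nM) and DMSO; PI cell number recorded for viability.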

[12] = High Content Imaging Cell-Based qHTS for Inhibitors of the mTORC1 Signaling Pathway in MEF (Tsc2-/-, p53-/-) Cells (AID 2666); details: at 38.3 µM (top of the series);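 also: percent of cells scored positive for phospho-rpS6 Ser235/236 immunostaining by imaging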
Outline: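 Tsc2-/-, p53-/- MEFs (empty-vector stable) grown in DMEM + 10% FBS were exposed to compounds for 24 hrs at 37 degree Celsius, fixed, and stained with Alexa-488 anti-phospho-rpS6 Ser235/236 plus Hoechst. Imaging gave the percentage of positive cells per well.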

[13] = High Content Imaging Cell-Based qHTS for Inhibitors of the mTORC1 Signaling Pathway in MEF Cells (AID 2667);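 also: Tsc2-/- p53-/- MEFs stably re-expressing wild-type Tsc2 exposed 24 h; plate controls were DMSO wells for no effect and rapamycin control wells for full effect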
Outline: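 Tsc2-/-, p53-/- MEFs stably re-expressing WT Tsc2, grown in DMEM + 10% FBS, were treated with compounds for 24 hrs at 37 degree Celsius, fixed, and stained with Alexa-488 phospho-rpS6 Ser235/236 antibody plus Hoechst; results given as % positive cells.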

[14] = Cytometry Cell-Based qHTS for Inhibitors of the mTORC1 Signaling Pathway in MEF cells (AID 2668);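 also: Tsc2-/- p53-/- mouse embryonic fibroblasts stably re-expressing wild-type Tsc2; percent cells positive for phospho-rpS6 Ser235/236 relative to propidium iodide stain; plate controls were DMSO wells for no effect and 7.5 nM rapamycin control wells for full effect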
Outline: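 Read-out: phospho-rpS6 Ser235/236 immunofluorescence normalized to propidium iodide intensity, scored as % active cells against a rapamycin (7.5 nM) threshold. Cells: Tsc2-/-, p53-/- MEFs stably expressing WT Tsc2, compound-treated 24 hrs at 37 degree Celsius.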

[15] = biological target: Endonuclease 4 (Escherichia coli (strain K12)) (UniProt P0A6C1); assay: Counterscreen for APE1 Inhibitors: qHTS Validation Assay for Inhibitors of Endonuclease IV (AID 1708); also: % is scaled to controls: 0 for no effect and ±100 for the full control effect
Outline: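 The reaction buffer contained 50 mM Tris-HCl pH 7.5, 50 mM NaCl, 2 mM MgCl2, 1 mM DTT and 0.01% Tween-20. Incision of a 50 nM fluorophore/quencher THF substrate by 2 nM enzyme was measured kinetically.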

[16] = qHTS for differential inhibitors of proliferation of Plasmodium falciparum line D10 (AID 1877);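 also: parasites grown with compound for 72 h before DNA staining; plate controls were vehicle wells for no effect and reference inhibitor wells for full effect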
[17] = biological target: RecQ-like DNA helicase BLM (Homo sapiens) (UniProt P54132); assay: qHTS Validation Assay for Inhibitors of Bloom's syndrome helicase (BLM) (AID 2364);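 also: plate controls were DMSO vehicle for no effect and enzyme-free control for full effect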
Sequence of RecQ-like DNA helicase BLM (Homo sapiens) (P54132 whole entry, looked up): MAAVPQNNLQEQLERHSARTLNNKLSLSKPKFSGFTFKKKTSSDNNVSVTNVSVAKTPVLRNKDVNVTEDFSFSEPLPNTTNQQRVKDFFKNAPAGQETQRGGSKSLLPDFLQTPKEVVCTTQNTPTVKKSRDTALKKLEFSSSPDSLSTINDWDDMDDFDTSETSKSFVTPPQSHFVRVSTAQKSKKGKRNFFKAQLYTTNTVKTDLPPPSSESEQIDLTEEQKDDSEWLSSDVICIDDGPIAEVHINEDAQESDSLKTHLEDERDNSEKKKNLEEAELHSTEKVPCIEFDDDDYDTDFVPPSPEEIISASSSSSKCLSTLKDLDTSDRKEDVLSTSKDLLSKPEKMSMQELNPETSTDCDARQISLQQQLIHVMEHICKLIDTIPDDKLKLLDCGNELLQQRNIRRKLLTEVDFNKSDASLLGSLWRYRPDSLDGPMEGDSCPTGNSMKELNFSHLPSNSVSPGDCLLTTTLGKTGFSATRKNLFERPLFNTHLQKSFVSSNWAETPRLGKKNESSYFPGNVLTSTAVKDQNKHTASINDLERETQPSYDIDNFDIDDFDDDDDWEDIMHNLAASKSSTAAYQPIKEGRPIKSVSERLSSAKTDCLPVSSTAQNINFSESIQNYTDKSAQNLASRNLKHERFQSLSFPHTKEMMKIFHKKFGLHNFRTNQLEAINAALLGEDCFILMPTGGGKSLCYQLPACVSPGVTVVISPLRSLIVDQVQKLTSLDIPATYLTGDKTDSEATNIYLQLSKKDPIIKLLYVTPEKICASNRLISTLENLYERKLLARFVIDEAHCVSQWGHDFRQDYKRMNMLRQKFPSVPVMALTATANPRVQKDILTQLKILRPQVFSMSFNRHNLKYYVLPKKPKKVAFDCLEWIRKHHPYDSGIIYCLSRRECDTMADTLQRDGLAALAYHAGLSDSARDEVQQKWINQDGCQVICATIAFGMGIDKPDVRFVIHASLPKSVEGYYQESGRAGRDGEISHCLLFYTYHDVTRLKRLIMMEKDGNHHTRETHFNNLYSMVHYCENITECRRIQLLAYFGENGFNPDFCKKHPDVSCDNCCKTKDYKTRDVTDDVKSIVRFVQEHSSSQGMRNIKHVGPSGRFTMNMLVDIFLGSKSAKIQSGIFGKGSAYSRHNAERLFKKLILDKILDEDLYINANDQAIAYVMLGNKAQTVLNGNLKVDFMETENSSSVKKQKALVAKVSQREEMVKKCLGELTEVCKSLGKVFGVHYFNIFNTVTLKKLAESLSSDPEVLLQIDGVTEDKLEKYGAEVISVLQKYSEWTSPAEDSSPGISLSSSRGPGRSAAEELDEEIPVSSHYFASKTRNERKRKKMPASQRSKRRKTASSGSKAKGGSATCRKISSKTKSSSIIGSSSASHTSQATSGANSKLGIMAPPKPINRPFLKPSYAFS
Outline: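 Forked 20-bp duplex substrate (200 nM, TAMRA/BHQ-2) plus 2 mM ATP added after 15 min compound preincubation with 50 nM enzyme, pH 8.0, poly(dI-dC) 2.5 ug/ml. Strand separation followed by fluorescence (525/598 nm) over 2 h, normalized to enzyme-free and DMSO controls.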

[18] = measured here: cell count channel max response
[19] = measured here: lipid channel max response

O=NN(CCCl)C(=O)NCCCl
-3.08%: max response [1, 18]
inactive: activity change, negative = inhibition [1] -2.32% | outcome [2] | outcome [3] | Potency [4] | Potency [5] | Potency [6] | Potency [7] | Potency [8] | Potency [9] | outcome [10] | outcome [11] | outcome [12] | outcome [13] | outcome [14]
-6.13%: max response [1, 19]

C[C@]12CCC(=O)C=C1CC[C@@H]1[C@@H]2[C@@H](O)C[C@@]2(C)[C@H]1CC[C@]2(O)C(=O)CO
inactive: outcome [11] | outcome [12] | outcome [13] | outcome [14]

O=C(O)COCCN1CCN(C(c2ccccc2)c2ccc(Cl)cc2)CC1 (stereo unspecified)
inactive: activity change, negative = inhibition [1] 5.98% | outcome [11] | outcome [14]
4.08%: max response [1, 18]
13.6%: max response [1, 19]

O=C1CCc2cc(OCCCCc3nnnn3C3CCCCC3)ccc2N1
inactive: activity change, negative = inhibition [1] -9.74% | outcome [2] | outcome [3] | Potency [7] | outcome [10] | outcome [11] | outcome [12] | outcome [13] | outcome [14]
-20.7%: max response [1, 18]
-27.2%: max response [1, 19]
active: Potency [4] 14.1 µM

Cc1[nH]c(=O)c(C#N)cc1-c1ccc2nccn2c1
inactive: activity change, negative = inhibition [1] -1.62% | outcome [2] | outcome [3] | outcome [15] | Potency [4] | Potency [5] | Potency [6] | Potency [7] | Potency [9] | outcome [10] | outcome [11] | outcome [12] | outcome [13] | outcome [14]
25.3%: max response [1, 18]
21.7%: max response [1, 19]

O=c1[nH]cnc2[nH]ncc12
inactive: activity change, negative = inhibition [1] 3.88% and -0.195% | outcome [2] | outcome [3] | outcome [15] | Potency [4] | Potency [5] | Potency [6] | Potency [16] | Potency [7] | Potency [8] | Potency [9] | outcome [10] | outcome [11] | outcome [12] | outcome [13] | outcome [14]
3.2% and 58%: max response [1, 18]
12.9% and 60.4%: max response [1, 19]

CNC[C@H](O)c1cccc(O)c1
20.5%: max response [1, 18]
21.2%: max response [1, 19]
inactive: activity change, negative = inhibition [1] 0.239% | outcome [2] | outcome [3] | outcome [15] | Potency [4] | Potency [5] | Potency [6] | Potency [16] | Potency [7] | Potency [8] | Potency [9] | outcome [10] | outcome [11] | outcome [12] | outcome [13] | outcome [14]

CC(C)(C)NCC(O)c1ccc(O)c(CO)c1 (stereo unspecified)
15.4% and -7.47%: max response [1, 19]
11.9% and -13.2%: max response [1, 18]
inactive: activity change, negative = inhibition [1] 0.332% and 5.35% | outcome [2] | outcome [3] | outcome [15] | outcome [10] | Potency [17] | outcome [11] | outcome [12] | outcome [13] | outcome [14]

— PubChem BioAssay (NCATS)
